Results from PubChem BioAssay AID588342 (National Center for Advancing Translational Sciences (NCATS), 2011).
Out of some 360,000 compounds screened, about 25,000 (6.9%) were called active. Another 9% or so got no clear call; they are omitted. Calls follow the shape of the dose curve; as a rule, active = well fitted inhibition curve with a large enough effect; inconclusive = small, poorly fitted or top-dose-only effect; inactive = flat fitted curve, though single readings scatter. What follows is part of a selection rich in actives, with near analogues and random picks from the rest.

Biological target: Luciferin 4-monooxygenase (Photinus pyralis) (UniProt P08659)
Experiment: qHTS profiling assay for firefly luciferase inhibitor/activator using purifed enzyme and Km concentrations of substrates (counterscreen for miR-21 project); also: nearly all actives have a fitted effect of over 55% in size;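 as to activity change, negative = inhibition: plate controls were vehicle for no effect and reference inhibitor for full effect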
Conditions: purified FLuc, luminescence inhibition; series mostly up to 57.5 µM; activity change, negative = inhibition: at the top concentration
Method in brief: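 Biochemical qHTS of compounds, final roughly 60 µM downward over six points, against 10 nM purified firefly luciferase using Km concentrations of substrates (10 uM D-luciferin, 10 uM ATP) in Tris acetate pH 7.5 buffer; luminescence output.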
Potency is read from the fitted curve at half-maximal effect.

Luciferin 4-monooxygenase (Photinus pyralis), sequence (P08659 whole entry, looked up): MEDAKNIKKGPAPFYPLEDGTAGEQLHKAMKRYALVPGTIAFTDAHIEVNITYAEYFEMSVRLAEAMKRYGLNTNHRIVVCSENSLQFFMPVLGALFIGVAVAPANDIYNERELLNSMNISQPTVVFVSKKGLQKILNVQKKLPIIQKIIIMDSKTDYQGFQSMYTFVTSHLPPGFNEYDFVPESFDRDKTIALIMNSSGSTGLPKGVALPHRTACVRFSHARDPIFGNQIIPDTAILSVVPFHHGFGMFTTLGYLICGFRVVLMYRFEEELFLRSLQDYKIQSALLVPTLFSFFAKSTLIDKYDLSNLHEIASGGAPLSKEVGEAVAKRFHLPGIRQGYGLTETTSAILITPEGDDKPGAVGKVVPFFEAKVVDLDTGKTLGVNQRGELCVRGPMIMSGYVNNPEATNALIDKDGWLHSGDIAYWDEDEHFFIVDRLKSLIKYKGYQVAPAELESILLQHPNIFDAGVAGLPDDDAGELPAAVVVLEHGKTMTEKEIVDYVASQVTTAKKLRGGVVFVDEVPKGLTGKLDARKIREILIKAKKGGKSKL

SMILES	activity change, negative = inhibition	Potency
Cc1c(NC(=O)C(C)OC(=O)c2cc3c4ccccc4n(C)c3s2)c(=O)n(-c2ccccc2)n1C (stereo unspecified)	-17.6% (inactive)	–
Cc1ccc(CNC(=O)CCc2c(C)nn(-c3ccc(N4CCCC4)nn3)c2C)cc1	-0.845% (inactive)	–
NS(=O)(=O)c1ccc(NC(=O)COC(=O)c2cc3ccccc3oc2=O)cc1	-6.92% (inactive)	–
CCS(=O)(=O)c1ncc(N(Cc2ccc(F)cc2)Cc2ccco2)c(C(=O)Nc2cc(C)ccc2C)n1	0.246% (inactive)	–
COC(=O)N/N=C/c1ccc(/C=N/NC(=O)OC)cc1	-3.29% (inactive)	–
CCC(=O)NC(Nc1cc(C)ccn1)(C(F)(F)F)C(F)(F)F	0.488% (inactive)	–
CCn1cc(C(=O)OCC(=O)Nc2cc(C)cc(C)c2)c(=O)c2ccc(C)nc21	-2.09% (inactive)	–
NC(=O)CSc1c[nH]c2ccccc12	-10.3% (inactive)	–
CCc1nnc(SCc2c(F)cccc2Cl)c2cc3sccc3n12	-0.0505% (inactive)	–
COc1cccc(-c2nnc(NC(=O)c3ccc(S(=O)(=O)N(CC(C)C)CC(C)C)cc3)o2)c1	2.84% (inactive)	–
CCC(=O)Nc1c(C)n[nH]c1C	-4.16% (inactive)	–
Cc1ccc(C)c(N2CCN(C(c3ccccc3)c3nnc(-c4ccccc4)o3)CC2)c1 (stereo unspecified)	-0.488% (inactive)	–
COc1cc(C(=O)Nc2ccc(OCc3cc(=O)n4cc(C)sc4n3)cc2)cc(OC)c1OC	-2.09% (inactive)	–
Cc1ccc(NC(=O)COc2ccc(/C=N\NC(=O)c3cccnc3)cc2)cc1C	-8.22% (inactive)	–
CC(Sc1nnc(-c2cccs2)n1C1CC1)C(=O)NCC1CCCO1 (stereo unspecified)	4.14% (inactive)	–
COc1ccccc1C1CCN(C(=S)Nc2ccc(Br)cc2)CC1	-5.06% (inactive)	–
COc1ccc(NS(=O)(=O)c2cc3c4c(c2)CC(=O)N4CCC3)cc1Cl	-10.1% (inactive)	–
COc1ccc(-n2c(SC)nc3sc4c(c3c2=O)CCN(C(C)=O)C4)cc1	-0.891% (inactive)	–
Cc1nn(CC(=O)NCCc2ccccc2)c(=O)c2c1sc1ccccc12	-0.483% (inactive)	–
CC(C)=C(NC(=O)c1ccccc1)C(=O)N/N=C(\C)c1ccccc1O	4.12% (inactive)	–
Cc1ccccc1-n1c(=O)c2ccccc2n(Cc2ccc(F)cc2)c1=O	4.16% (inactive)	–
COc1ccc(/C=C/C(=O)Nc2ccc3c(c2)OCCO3)cc1OC	–	23.9 µM (active)

SMILES	activity change, negative = inhibition	Potency
CC(C)CNC(=O)CC(c1ccccc1)c1c(O)ccc2ccccc12 (stereo unspecified)	8.33% (inactive)	–
CC1CCCC(C)N1C(=O)CSc1nnnn1C1CCCC1 (stereo unspecified)	-15.9% (inactive)	–
Cc1cccc(NC(=S)NC(=O)c2ccc(Br)o2)c1	–	19 µM (active)
Cc1c(C(=O)N(C)C)sc2c1c(=O)n(-c1ccc(F)cc1)c(=O)n2CC(=O)N(C)c1ccccc1	0.935% (inactive)	–
Cc1ccc(-n2cnc3cc(C(=O)NCCC4=CCCCC4)ccc32)cc1Cl	-7.91% (inactive)	–
O=C(N/N=C/c1ccc([N+](=O)[O-])o1)c1cn(-c2ccccc2)nc1-c1ccc(F)cc1	-9.76% (inactive)	–
Cc1cccc(NC(=O)C2CC(=O)OC23CCCC3)c1 (stereo unspecified)	2.02% (inactive)	–
COc1cc(OC)c(N2CC(C(=O)Nc3cc(Cl)ccc3N3CCOCC3)CC2=O)cc1Cl (stereo unspecified)	-1.25% (inactive)	–
CCN(CC)c1ccc(NS(=O)(=O)c2cc(-c3cc(C)no3)ccc2C)c(C)c1	-13.7% (inactive)	–
CCOC(=O)c1ccc(NC(=O)C2CCN(S(=O)(=O)c3ccc4c(c3)CCCC(=O)N4)CC2)cc1	-2.69% (inactive)	–
Cc1cc(Cl)ccc1OCc1nc(-c2ccncc2)no1	–	10.7 µM (active)
CC(C)c1nc2oc3c(N4CCN(C)CC4)ncnc3c2c2c1CCC2	2.2% (inactive)	–
CC(C)COC(=O)c1ccc(NC(=O)C2C3C=CC(C3)C2C(=O)O)cc1 (stereo unspecified)	–	19 µM (active)
COc1ccc(OCc2ccc(-c3nc(C#N)c(N4CCN(c5ccccc5)CC4)o3)o2)cc1	-2.48% (inactive)	–
O=C(Nc1cccc([N+](=O)[O-])c1)Nn1cnnc1	2.4% (inactive)	–
CC(=O)Nc1ccc(S(=O)(=O)N2CCN(c3ccc([N+](=O)[O-])c(NCCN4CCOCC4)c3)CC2)cc1	2.44% (inactive)	–
CCc1ccc(NS(=O)(=O)c2ccc3[nH]cc(C(=O)NCCc4cccc(C)c4)c(=O)c3c2)cc1	-6.98% (inactive)	–
CCOC(=O)c1ccc(NC2Nc3cc(C)nn3S2)cc1 (stereo unspecified)	-0.982% (inactive)	–
Cc1ccc2oc(=O)c3cnn(CC(=O)NCc4ccccc4Cl)c3c2c1	0.217% (inactive)	–
Cc1ccc2c(c1)N(CC(=O)N1CCOCC1)C(=O)CO2	2.75% (inactive)	–
O=C1C=C(c2cccc(Cl)c2O)C[C@@H](c2ccc(F)cc2)C1	2.51% (inactive)	–
CCC(=O)Nc1ccc2nn(-c3ccc(F)cc3)nc2c1	–	1.35 µM (active)

SMILES	activity change, negative = inhibition	Potency
O=C(NCC(c1ccco1)S(=O)(=O)c1cccs1)c1ccc(F)cc1 (stereo unspecified)	-1.13% (inactive)	–
COc1ccc(CCNC(=O)c2ccc(CSCc3ccc(C)cc3)o2)cc1OC	-13% (inactive)	–
O.O.O.O=S(=O)([O-])OC[C@H]1O[C@@H](O[C@]2(COS(=O)(=O)[O-])O[C@H](OS(=O)(=O)[O-])[C@@H](OS(=O)(=O)[O-])[C@@H]2OS(=O)(=O)[O-])[C@H](OS(=O)(=O)[O-])[C@@H](OS(=O)(=O)[O-])[C@@H]1OS(=O)(=O)[O-].[Al]	3.26% (inactive)	–
NS(=O)(=O)c1ccc(CCNC(=O)CCCCCn2c(=O)[nH]c3ccccc3c2=O)cc1	-7.29% (inactive)	–
COc1ccc(CCc2nc(-c3cccs3)no2)cc1	–	19 µM (active)
COc1ccc(S(=O)(=O)NCCSc2nnnn2-c2ccccc2)cc1	7.96% (inactive)	–
C(=N\Nc1ccc2ccccc2n1)/c1ccc2c(c1)OCO2	–	0.19 µM (active)
O=C(CSc1ccccc1)Nc1cccc(S(=O)(=O)N2CCOCC2)c1	-3.03% (inactive)	–
Cc1cc(C)nc(SCc2ccccc2C#N)n1	–	inactive
CCOc1ccc(-c2nnn(CC(=O)N3CCN(c4ccc(OC)cc4)CC3)n2)cc1OCC	1.79% (inactive)	–
O=C(c1ccc2c(c1)OCO2)N1CCOCC1	-1.93% (inactive)	–
CCOC(=O)CNC(=O)c1cc2c(=O)n3cccc(C)c3nc2s1	–	inactive
O=C(c1ccc(CSc2ccccc2)cc1)N1CCCCCC1	–	23.9 µM (active)
CC(=O)c1cccc(S(=O)(=O)N2CCC(n3nnc4cc(F)ccc43)CC2)c1	1.11% (inactive)	–
N=C1C(c2nc3ccccc3s2)=C(O)CN1NC(=O)c1ccc([N+](=O)[O-])cc1	–	13.5 µM (active)
CCS(=O)(=O)N1CCc2cc(C(=O)NCc3ccc(C)cc3)ccc21	-5.13% (inactive)	–
Cc1ccc(S(=O)(=O)NCCC(=O)NNC(=O)C2COc3ccccc3O2)cc1 (stereo unspecified)	0.339% (inactive)	–
COC(=O)c1ccccc1NC(=O)Cn1c(=O)n(-c2cccc(C(F)(F)F)c2)c(=O)c2c(C)c(C)sc21	-7.45% (inactive)	–
Cc1ccc(C(=O)CC2(O)C(=O)N(CCc3ccccc3)c3ccc(Br)cc32)cc1 (stereo unspecified)	-12.3% (inactive)	–
COc1ccc2c(c1)C(NS(=O)(=O)OCC(Cl)(Cl)Cl)CCC2 (stereo unspecified)	-1.13% (inactive)	–
Nc1ccc(-c2nnc(-c3ccc(-c4ccccc4)cc3)o2)cc1	–	2.69 µM (active)
Cc1cccc(N(C(=O)c2sc(C)nc2C)C(C(=O)NCC2CCCO2)c2ccccc2)c1 (stereo unspecified)	-0.32% (inactive)	–

SMILES	activity change, negative = inhibition	Potency
CCOC(=O)c1ccc(NC(=O)c2nc(SCc3ccc(F)cc3)ncc2Cl)cc1	-7.43% (inactive)	–
C(=N/Nc1cc(N2CCOCC2)nc(N2CCOCC2)n1)/c1ccccc1	-3.51% (inactive)	–
COc1ccc(CNC(=O)Cn2nnc(-c3ccccc3F)n2)cc1	0.0667% (inactive)	–
COc1ccc2c(c1OC)C(=O)N(c1ccc(O)cc1)C2	–	15.1 µM (active)
O=C(Nc1nc(-c2cccnc2)cs1)c1ccccc1F	-6.48% (inactive)	–
Cc1ccc(S(=O)(=O)N2CCN(C(=O)c3ccccc3-c3nc4ccccc4s3)CC2)c(C)c1	0.348% (inactive)	–
COc1ccc(C(=O)Nc2ccc(-n3nncc3-c3ccccc3)cc2)cc1OC	-9.43% (inactive)	–
CN(Cc1cc2cc(F)ccc2[nH]1)Cc1nc(-c2cnccn2)no1	1.36% (inactive)	–
CC(=O)N(C)c1ccc(NC(=O)Nc2cccc3ccccc23)cc1	–	8.49 µM (active)
Cc1cccc(OCCNC(=O)CSc2ccc(C(F)(F)F)cc2[N+](=O)[O-])c1	4.07% (inactive)	–
NS(=O)(=O)c1ccc(NC(=S)N2CCCC2)cc1	-1.04% (inactive)	–
COC(=O)c1ccc(OC)c(Cn2c(=O)n(Cc3ccccc3)c(=O)c3c2c2cc(OC)ccc2n3C)c1	-0.797% (inactive)	–
N#Cc1ccc(-c2cccs2)nc1SCc1ccc(Br)cc1	-2.78% (inactive)	–
Cc1cc2oc(C(=O)N(Cc3ccc(Cl)cc3)Cc3ccco3)c(C)c2cc1Cl	-7.31% (inactive)	–
Cc1c(-c2nsc(NC(=O)c3cccc(Cl)c3)n2)nnn1-c1ccccc1C(F)(F)F	–	12 µM (active)
Cc1nc(CN(C)C(=O)CC2C(=O)NCCN2Cc2ccc(F)cc2)cs1 (stereo unspecified)	1.85% (inactive)	–
O=C(Nc1nnc(Cc2ccccc2)s1)c1cnccn1	-20.1% (inactive)	–
O=C(CC1C(=O)N(c2ccccc2)C(=O)N1CCc1cccs1)Nc1ccc(F)cc1 (stereo unspecified)	-2.66% (inactive)	–
COc1ccc(-c2cn3c(n2)sc2cc(C(=O)Nc4ccc(F)cc4)ccc23)cc1	-11.2% (inactive)	–
COc1ccc(C/C(C)=N/NC(=O)c2ccncc2)cc1	0.213% (inactive)	–
COc1cc(C(=O)NN(CCC#N)C2=NS(=O)(=O)c3ccccc32)cc(OC)c1OC	3.16% (inactive)	–
O=C(/C=C/c1cccc([N+](=O)[O-])c1)N1CCN(Cc2ccccc2)CC1	-10.2% (inactive)	–

SMILES	activity change, negative = inhibition	Potency
O=C(/C=C/c1ccccc1)c1ccccc1O	–	3.38 µM (active)
COc1ccc(OC)c2sc(N3CCN(C(=O)C4COc5ccccc5O4)CC3)nc12 (stereo unspecified)	-1.76% (inactive)	–
COc1ccc(NC(=O)CSc2nnc(C3CC3)n2C)cc1S(=O)(=O)N1CCCCC1	5.35% (inactive)	–
CCOc1ccc(NC(=O)CCC(=O)N2CC(C)Oc3ccc(C)cc32)cc1 (stereo unspecified)	1.52% (inactive)	–
Cc1ccc(Cl)cc1N1CCN(C(=O)c2cn(C)c3ccc(S(=O)(=O)N(C)C4CCCCC4)cc3c2=O)CC1	-2.62% (inactive)	–
CN(C)CCCN(C(=O)c1ccc(S(=O)(=O)N2CCCc3ccccc32)cc1)c1nc2ccc(F)cc2s1	1.08% (inactive)	–
C=CCN1C(=O)C(Cc2cccc(Cl)c2)S/C1=N/N=C/c1ccco1 (stereo unspecified)	1.23% (inactive)	–
Cn1c(=O)c2c(nc(SCC(=O)Nc3ccc(F)cc3)n2Cc2ccccc2)n(C)c1=O	1.13% (inactive)	–
O=C(Nc1cccc([N+](=O)[O-])c1)c1ccc2c(c1)OCO2	–	19 µM (active)
COc1ccc(C)cc1N(C)C(=O)c1coc(=O)c2ccccc12	-0.441% (inactive)	–
Cc1cc(C(=O)N/N=C\C(Br)=C\c2ccccc2)c(C)o1	–	8.49 µM (active)
NC(=O)Cn1nc([N+](=O)[O-])nc1Oc1ccc(Br)cc1	-0.728% (inactive)	–
Cc1ccc(CN2C(=O)SC(Nc3ccccc3)C2=O)cc1 (stereo unspecified)	-11.1% (inactive)	–
Cn1c(=O)c2c(nc(NCCc3ccccc3)n2Cc2ccccc2Br)n(C)c1=O	-7.21% (inactive)	–
O=C(Nc1ccccc1Cl)N1CCC(CN2CCCCC2)CC1	-3.25% (inactive)	–
Cc1ccc(NC(=O)CSc2nc3c([nH]c4ccccc43)c(=O)n2-c2ccccc2)c(C)c1	-2.12% (inactive)	–
Cc1cc(C(=O)COc2ccc(Br)cc2F)c(C)n1C1CC1	–	13.5 µM (active)
Cc1nc(NC2=NC(C(=O)Nc3ccc(Cl)cc3)CC(=O)N2)nc2ccccc12 (stereo unspecified)	0.404% (inactive)	–
